In the OligoGym collection:

Biological target: ACCN2
Experiment: pooled miR-30 sensor sort-seq; sequence = guide strand
Details: shRNA
Further: reference of the scale not given here.

Sequence	sensor-assay potency score (higher = more potent)
TTTTCATCTGCCATCTGTGTGT	0.238
TGTAGCACTTTCCATAGCGTGT	-0.609
TTTGTCCTGCAGTATCTCCAGC	-1.1
TTGAACGTGTAGCACTTTCCAT	-0.501
TCAGATTTGTTGAACTTCTTGG	1.11
TTTGCTGGGGATCTTGACCATG	-1.14
TTGCACAGCGTGACAGCAGGGA	0.305
TATAGCAATATAGAGTCTGTAT	-0.0507
TTTGACGTCGTCCAGGCTGAGG	-1.49
TTCAATGGTCTCATAGTTGAGG	-0.393
TTTGTTGAACTTCTTGGCCAGG	-0.861
TAGTACTGCACACGCTCCGTGC	-0.962

Biological target: ACCN3
Experiment: as above
Details: shRNA

Sequence	sensor-assay potency score (higher = more potent)
TAGTAGTGGTGAGCAGCTCTGC	-0.938
TAGCACTTTCCCATCCGGGTGA	0.401
TTGCACAGGGTGACAGCCGGGA	-0.486
TGTAGCACTTTCCCATCCGGGT	-0.708
TTTCTCGCTCATCCAGGGCAGT	-1.12
TAAATGTGTAGCACTTTCCCAT	-0.325
TTCGGCAGCCGCACTTCCGAGC	-1.09
TTGTCTCGGAACACCTCACAGA	-0.903
TGTAGTAGCGCACCCTCTCAGC	-1.06
TATCCCAGGACCTTGTCTCGGA	-0.411

Biological target: ACOT1
Experiment: as above
Details: shRNA

Sequence	sensor-assay potency score (higher = more potent)
ATTCGCACCGGTTCGTCCCAGC	-0.912
TTCATAGTTATAGTAAGCCAGA	-1.24
TTGTAGCGTAAGGTTCCCCCAA	-1.03
AGTTGTGGTCATCCTGACCTAC	-1.25
TACCTCAGGATGACTGAGCAAG	-0.802
TTTTACCTCAGGATGACTGAGC	-0.46
AGCTCTTCTGGTCAGGTCCTTC	-1.49
ATCTTTGGTCACCTTGATGCGA	-0.779
AACATGTCCACAATGCCAGGAA	-0.319
TGAGCAAGTAGTTCACAGCTTC	-0.12
TAGCGCTCGTGCCGCACCCGGC	-1.32
TCGCACGTCGCGCTTCACCAGC	-1.56

Biological target: ACOT6
Experiment: as above
Details: shRNA

Sequence	sensor-assay potency score (higher = more potent)
TTCTGGGTAACAGATTATCTGG	-1.27
AATACTAGGACCTTTCACCTTT	0.28
TAGTGATTTTTACTTTTCCTAG	-1.27
TAATGTAGAGGAGCTACTGTGT	0.0472
TTAGGAATAATCATATCCTTGT	0.922
TTTCCCATGAGCTTGTAGCCTT	-0.268
